# Measured values: PubChem BioAssay (EPA / NIEHS)
# Active and inactive are the calls of the source. How the source made its calls: active means hit-call score of the fitted dose curve at least 0.9, where 1 is the maximum; inactive means score below 0.9.
# Read-out: Transforming Growth Factor (TGFA), TGFA (gene 7039)
# Test: LTEA_HepaRG_TGFA: Life Technologies and Expression Analysis (LTEA) Assay for Transforming Growth Factor (TGFA) using HepaRG (AID 2283532)
# Conditions: mRNA level, 48 h; actives raise or lower the signal
# Experimental: LTEA_HepaRG is a cell based, multiplexed-readout assay that uses HepaRG, a human liver cell line, with measurements taken at 48 hours after chemical dosing on a 96-well plate.LTEA_HepaRG_TGFA is one of 102 assay component(s) measured in the LTEA HepaRG cell culture assay. It is a marker of Cell proliferation, survival, death.Data from the assay component LTEA_HepaRG_TGFA was analyzed into 1 endpoint. This assay endpoint, LTEA_HepaRG_TGFA, was analyzed with bidirectional fitting relative to DMSO as the negative control and baseline of activity. Using a type of inducible reporter, measures of mRNA induction for gain or loss-of-signal activity can be used to understand regulation of transcription factor activity. To generalize the intended target to other relatable targets, this assay endpoint is annotated to the growth factor intended target family, where the subfamily is EGF-like domain.
# A total of 1060 chemcials from the ToxCast library were tested in eight-point concentration-response experiments. Cell culture and cytotoxicity assays were conducted at Thermo Fisher Scientific's Custom Services facility (Madison, WI). A single lot of human HepaRG cells (Thermo Fisher Scientific, Frederick, MD) was used for the cell culture experiments. 96-well format collagen type I coated plates of human HepaRG cells were prepared using established methods. Briefly, cryopreserved HepaRG cells were thawed, plated at a density of approximately 100,000 cells/well in HepaRG Thaw, Plate, and General Purpose media (HPRG770, Thermo Fisher Scientific), and incubated for 48 hours. 0.5% DMSO was selected as vehicle control to balance the requisite need of DMSO in HepaRG cultures to maintain differentiation (for example, baseline metabolism, proportions of hepatocytes vs. cholangiocytes), while enabling further hepatic receptor pathway activation (for example, PXR and CAR) in response to chemical exposure. 48 hours after plating, the culture medium was replaced with HepaRG Serum-Free Incudtion Media. Cells were exposed to each test chemical in duplicate and maintained in CO2 incubators for another 48 hours. Chemical plates were thawed to room temperature and 200x concentrations of treatment groups were prepared. 8-point conentration-reponse curves were made with the highest exposure at 100 uM, followed by half-log dilutions, all in 0.5% DMSO. Each test plate contained variouse controls, induction positive controls (1mM phenobarbital), cytotoxicity positive controls ([…] aflatoxin B1), vehicle controls (0.5% DMSO), and total lysis controls (0.5% DMSO). Cell morphology images were taken using an Essen IncuCyte FLR automated microscope, with six 96-well plates imaged in about 24 minutes. Images were captured and exported and JPEG files. Spent culture media was transfered to black-well plates for the LDH assay, and remaining media was sorted at -80 C for later use. Cells were treated with RLT buffer and frozen until shipped for gene expression analysis. Total RNA was isolated from the cell suspension in 75 uL of Buffer RLT (Qiagen, Germantown, MD 20874) by Quintiles/Expression Analysis (Durham, NC) using a custom isolation procedure. Total RNA from each plate well was transferred to a preamplification plate. Fluidigm's 96.96 Dynamic ArrayTM (Fluidigm, Amsterdam, the Netherlands) technology was used for gene expression analyses by quantitative reverse transcription polymerase chain reaction (qRT-PCR, performed by Quintiles/Expression Analysis, Durham, NC)89. Standard TaqManTM Assays (Applied Biosystems/ThermoFisher Scientific, Foster City, CA) were used to assess the expression of 93 genes selected based on their selectivity and sensitivity to important hepatic receptors known to be modulated by environmental chemicals; importance in human hepatocyte functionality; and hepatotoxicity. […]
Structure (SMILES),outcome,AC50
CN(C)C(=O)Nc1cccc(C(F)(F)F)c1,inactive,–
CCOP(=S)(OCC)OC(Cl)C(Cl)(Cl)Cl (stereo not given),inactive,–
CCOC(=O)CC(SP(=O)(OC)OC)C(=O)OCC (stereo not given),inactive,–
CCCCSP(=O)(SCCCC)SCCCC,inactive,–
CSc1nnc(C(C)(C)C)c(=O)n1N,inactive,–
CCCCN(CC)c1c([N+](=O)[O-])cc(C(F)(F)F)cc1[N+](=O)[O-],inactive,–
Cc1ccn2nc(S(=O)(=O)Nc3c(F)cccc3F)nc2n1,inactive,–
CCNc1nc(Cl)nc(NC(C)(C)C#N)n1,inactive,–
CON=C(C(=O)OC)c1ccccc1CON=C(C)c1cccc(C(F)(F)F)c1,inactive,–
COc1ccc(C(=CC(=O)N2CCOCC2)c2ccc(Cl)cc2)cc1OC,inactive,–
CSC1=N[C@@](C)(c2ccccc2)C(=O)N1Nc1ccccc1,–,29.7 µM (active)
C[N+]1(C)CCCCC1,inactive,–
CCOP(=O)(NC(C)C)Oc1ccc(SC)c(C)c1 (stereo not given),inactive,–
Cc1cc(C2CC2)nc(Nc2ccccc2)n1,inactive,–
FC(F)C(F)(F)OCC(Cn1cncn1)c1ccc(Cl)cc1Cl (stereo not given),–,62.2 µM (active)
CCc1cccc(C)c1N(C(=O)CCl)C(C)COC (stereo not given),inactive,–
CCOP(=O)(SC(C)CC)N1CCSC1=O (stereo not given),inactive,–
C#CC(C)(C)NC(=O)c1cc(Cl)cc(Cl)c1,inactive,–
CN(C)[C@@H]1C(=O)C(C(N)=O)=C(O)[C@@]2(O)C(=O)C3=C(O)c4c(O)cccc4[C@@](C)(O)[C@H]3[C@H](O)[C@@H]12,inactive,–
CCOP(=S)(OCC)SCCSCC,inactive,–

Structure (SMILES),outcome,AC50
CCc1cccc(CC)c1N(COC)C(=O)CCl,inactive,–
CCCOCC(=Nc1ccc(Cl)cc1C(F)(F)F)n1ccnc1,–,92.4 µM (active)
COP(=O)(OC)C(O)C(Cl)(Cl)Cl (stereo not given),inactive,–
COc1cccc(C(=O)NN(C(=O)c2cc(C)cc(C)c2)C(C)(C)C)c1C,inactive,–
CCCOc1nn(C(=O)NS(=O)(=O)c2ccccc2C(=O)OC)c(=O)n1C,inactive,–
CC(C)=CC1C(C(=O)OCN2C(=O)C3=C(CCCC3)C2=O)C1(C)C (stereo not given),inactive,–
C[Si](Cn1cncn1)(c1ccc(F)cc1)c1ccc(F)cc1,–,65.1 µM (active)
CCOP(=S)(OCC)Oc1cc(C)nc(C(C)C)n1,inactive,–
CC1(C(=O)Nc2ccc(O)c(Cl)c2Cl)CCCCC1,inactive,–
COP(=O)(OC)SCn1c(=O)oc2cc(Cl)cnc21,inactive,–
CCOP(=S)(OCC)Oc1ccc2c(C)c(Cl)c(=O)oc2c1,inactive,–
CCCCOC(=O)[C@@H](C)Oc1ccc(Oc2ccc(C#N)cc2F)cc1,inactive,–
O=c1ccc(=O)[nH][nH]1,inactive,–
CCOC(=O)COc1cc(-c2nn(C)c(OC(F)F)c2Cl)c(F)cc1Cl,inactive,–
CC(Oc1cccc(Cl)c1)C(=O)O (stereo not given),inactive,–
CN(C)NC(=O)CCC(=O)O,inactive,–
CNC(=O)ON=C(SC)C(=O)N(C)C,inactive,–
CSc1nc(NC(C)C)nc(NC(C)C)n1,inactive,–
CC(COc1ccc(Oc2ccccc2)cc1)Oc1ccccn1 (stereo not given),inactive,–
CCOP(=O)(OCC)Oc1cc(C)nc(C(C)C)n1,inactive,–
